For experiment [1], the system named is XIP peptide (Xip251-270) binding. Nature of the experiment: small-molecule binders of XIP peptide, primary screen, biochemical, small-molecule microarray, fluorescence 635/667 nm, 0.1 µg/mL protein (AID 1182). The following applies: fluorescent protein binding, 635 nm, higher = more signal, called active from +8 up or from −8 down.
A further experiment concerns XIP peptide (Xip251-270). Nature of the experiment: small-molecule binders of XIP peptide, primary screen, biochemical, small-molecule microarray, fluorescence 635/667 nm, 0.5 µg/mL protein (AID 1183). The following applies: small-molecule microarray binding, fluorescence 635 nm; higher = more signal.
A short description of experiment [2]: Plasmodium falciparum growth inhibition, primary screen, strain 3D7, DAPI fluorescence, 100 nL (AID 1184).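 Further: parasites grown inside human red blood cells in medium with human serum.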 Particulars: P. falciparum 3D7 growth, 3 d, higher = more signal.
In experiment [3] the target is Homeobox protein Hox-A13 (Mus musculus) (UniProt Q62424). Nature of the experiment: inhibitors of HoxA13-DNA binding, primary screen, biochemical, fluorescence polarization, labeled oligonucleotide (AID 1185). Particulars: 15 min, higher = more signal, called active from +8 up or from −8 down.
Experiment [4] in a line: inhibitors of hydroxyurea-induced Chk1 phosphorylation, primary screen, imaging, HeLa, phospho-Chk1 antibody, percent positive cells (AID 1186). The following applies: hydroxyurea-induced phospho-Chk1 immunofluorescence imaging, higher = more signal.
Experiment [5] can be described thus: inhibitors of hydroxyurea-induced Chk1 phosphorylation, primary screen, imaging, HeLa, phospho-Chk1 nuclear intensity (AID 1187). The following applies: hydroxyurea-induced phospho-Chk1 immunofluorescence imaging, higher = more signal.

Molecules are shown by their SMILES. Activity calls are given as the source filed them. Unless noted, how the calls were made is not given here.

Sequence of Homeobox protein Hox-A13 (Mus musculus) (Q62424 whole entry, looked up): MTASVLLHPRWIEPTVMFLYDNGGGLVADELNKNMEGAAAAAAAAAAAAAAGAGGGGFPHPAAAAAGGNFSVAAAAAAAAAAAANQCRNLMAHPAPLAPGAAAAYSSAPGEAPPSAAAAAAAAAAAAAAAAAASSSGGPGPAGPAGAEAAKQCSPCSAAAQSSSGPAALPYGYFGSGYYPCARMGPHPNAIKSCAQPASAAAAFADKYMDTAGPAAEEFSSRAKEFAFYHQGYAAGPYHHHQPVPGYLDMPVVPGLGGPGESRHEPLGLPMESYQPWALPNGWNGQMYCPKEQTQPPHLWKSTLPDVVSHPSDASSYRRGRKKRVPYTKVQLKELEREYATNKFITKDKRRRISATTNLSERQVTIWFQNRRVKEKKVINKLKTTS

Regarding `Cc1ccc(S[C@]2(C(=O)NCc3ccccc3)CC(=O)N(Cc3ccccc3Cl)[C@@H]2c2ccc(CO)cc2I)cc1`, the composite z-score in experiment [1] is 0.935 (inactive); in the experiment with XIP peptide (Xip251-270), 0.348. The z-score in experiment [2] was -0.496; in experiment [3], -1.91 (inactive); in experiment [4], 0.0452 (inactive); in experiment [5], 0.0687 (inactive).
Regarding `O=C(O)[C@@]1(Cc2ccccc2)N=C(c2ccc(OCCCO)cc2)O[C@H]1c1ccccc1`, the composite z-score in experiment [1] was 0.213 (inactive); with XIP peptide (Xip251-270), 0.427. Further, the z-score in experiment [2] was 0.653; in experiment [3], -5.03 (inactive); in experiment [4], -0.294 (inactive); in experiment [5] it was -0.224 (inactive).
On to `CC(C)c1ccc(NN2C(C(O)c3c(F)cccc3Cl)C=CC3C(=O)N(c4ccccc4)C(=O)C32)cc1` (stereo unspecified), for which the composite z-score in experiment [1] is 0.38 (inactive); in the experiment with XIP peptide (Xip251-270) it was 0.748. The z-score in experiment [2] was -0.668; in experiment [3] it was -1.64 (inactive); in experiment [4], 0.561 (inactive); in experiment [5], 0.539 (inactive).
Regarding `CCCCCCc1nc(CCCc2cc3c(c(CCCCCC)n2)[Si](C(C)C)(C(C)C)OC3)cc2c1[Si](C(C)C)(C(C)C)OC2`, the composite z-score in experiment [1] is -0.53 (inactive); in the experiment with XIP peptide (Xip251-270) it was -0.442. Further, the z-score in experiment [2] was -2.33; in experiment [3], -5.85 (inactive); in experiment [4] it was 0.28 (inactive); in experiment [5], 0.382 (inactive).
Turning to `CC(C)CNC(=O)[C@@H]1c2ccccc2C(=O)N(Cc2cc(C(F)(F)F)cc(C(F)(F)F)c2)[C@H]1c1ccc(CO)cc1`, the composite z-score in experiment [1] was -0.133 (inactive); in the experiment with XIP peptide (Xip251-270) it was -0.308. In addition, the z-score in experiment [2] is -1.2; in experiment [3], -1.46 (inactive); in experiment [4], -0.236 (inactive); in experiment [5], 0.21 (inactive).
Consider `COc1ccc([Si](C)(C)[C@@H]2[C@@H](CCn3cc([C@H](O)c4ccccc4)nn3)O[C@]3(C(=O)N(Cc4cccc(N5CCOC5=O)c4)c4ccccc43)[C@H]2C)cc1`, for which the composite z-score is 0.672 (inactive) in experiment [1] and 0.168 in the experiment on XIP peptide (Xip251-270). Moreover, the z-score in experiment [2] was -2.33; in experiment [3], -2.64 (inactive); in experiment [4], -0.862 (inactive); in experiment [5] it was 0.0282 (inactive).
Take `CCOC(=O)C[C@H]1[C@H](OC(=O)c2ccc(-c3ccccc3)cc2)[C@@H](NC(=O)c2ccc3ccccc3c2)c2cc(OCCCO)ccc2N1C(=O)Cc1ccc(OC)cc1`: the composite z-score in experiment [1] is -0.341 (inactive); in the experiment on XIP peptide (Xip251-270), -0.0332. The z-score was -0.884 in experiment [2], -1.89 (inactive) in experiment [3], -0.192 (inactive) in experiment [4] and 0.0873 (inactive) in experiment [5].
As for `CC(=O)Nc1cc(Br)ccc1C(=O)O`, the composite z-score is 1.16 (inactive) in experiment [1] and 0.53 in the experiment with XIP peptide (Xip251-270). For the same molecule, the z-score in experiment [2] is 1.96; in experiment [3] it was 0.273 (inactive); in experiment [4], 0.1 (inactive); in experiment [5], 0.0714 (inactive).
Regarding `CC(C)CNC(=O)[C@@]1(c2ccc([N+](=O)[O-])cc2)CC(=O)N(CC23CC4CC(CC(C4)C2)C3)[C@@H]1c1ccc(CO)cc1`, the composite z-score was 1.1 (inactive) in experiment [1] and 0.796 with XIP peptide (Xip251-270). The z-score in experiment [2] is 0.0716; in experiment [3], -4.17 (inactive); in experiment [4], -0.471 (inactive); in experiment [5], -0.141 (inactive).
In the case of `CCOC(=O)C1=CCC(c2ccc(C#N)cc2)N(S(=O)(=O)c2ccc(C)cc2)C1` (stereo unspecified), the composite z-score was 1.79 (inactive) in experiment [1] and 0.766 in the experiment with XIP peptide (Xip251-270). Further, the z-score in experiment [2] was -1.33; in experiment [3], -3.74 (inactive); in experiment [4] it was -0.308 (inactive); in experiment [5], -1.22 (inactive).
Turning to `COc1ccc([Si](C)(C)[C@H]2[C@H](CC(=O)N(CCO)Cc3ccccc3)O[C@@]3(C(=O)N(Cc4cccc(N5CCC5=O)c4)c4ccccc43)[C@@H]2C)cc1`, the composite z-score in experiment [1] is 0.0163 (inactive); in the experiment with XIP peptide (Xip251-270), 0.281. Further, the z-score in experiment [2] was -2.84; in experiment [3] it was -2.16 (inactive); in experiment [4], -1.46 (inactive); in experiment [5] it was -1.2 (inactive).
As to `[N-]=[N+]=Nc1ccccc1C[C@]1(C(=O)NCCN2CCOCC2)N=C(c2ccc(OCCCO)cc2)O[C@H]1c1ccccc1`, the figures for the composite z-score (in experiment [1]; in the experiment with XIP peptide (Xip251-270)) were 0.533 (inactive) and 0.902, respectively. The z-score was -2.37 in experiment [2], -5.89 (inactive) in experiment [3], 0.184 (inactive) in experiment [4] and 0.535 (inactive) in experiment [5].
In the case of `O=C1O[C@H](c2ccccc2)[C@H](c2ccccc2)N2[C@H]1[C@@H](C(=O)N1CCN(c3ncccn3)CC1)[C@]1(C(=O)Nc3ccccc31)[C@H]2c1ccc(OCCO)cc1`, the composite z-score in experiment [1] is -0.161 (inactive); with XIP peptide (Xip251-270), 0.219. For the same molecule, the z-score is -2.39 in experiment [2], 2.46 (inactive) in experiment [3], -0.54 (inactive) in experiment [4] and -1.1 (inactive) in experiment [5].
For the molecule `C=CCOC(=O)[C@@H]1[C@H]2C(=O)O[C@H](c3ccccc3)[C@H](c3ccccc3)N2[C@H](c2ccc(OCCOC(=O)[C@@H]3C[C@@H]4C(=O)N[C@@H](Cc5ccccc5)C(=O)N4[C@@H]3c3cccc(OCCO)c3)cc2)[C@@]12C(=O)Nc1ccc(I)cc12`, the composite z-score in experiment [1] is 0.299 (inactive); in the experiment on XIP peptide (Xip251-270) it was 0.738. Further, the z-score in experiment [2] was -1.69; in experiment [3] it was -0.282 (inactive); in experiment [4], 0.0948 (inactive); in experiment [5], 0.608 (inactive).
As for `CC(C)C(=C=CC[C@H](O)c1cccc(OCCO)c1)C[C@H](O)COCc1ccccc1`, the composite z-score in experiment [1] was 0.31 (inactive); in the experiment on XIP peptide (Xip251-270), -0.376. Moreover, the z-score in experiment [2] was -1.49; in experiment [3], -3.93 (inactive); in experiment [4], -0.648 (inactive); in experiment [5], -0.289 (inactive).
Consider `COCCCNC(=O)[C@@]1(C)c2ccccc2C(=O)N(Cc2cc(C(F)(F)F)cc(C(F)(F)F)c2)[C@H]1c1ccc(CO)cc1`, for which the results for the composite z-score (in experiment [1]; in the experiment on XIP peptide (Xip251-270)) were 0.707 (inactive) and 0.875, respectively. Further, the z-score in experiment [2] is -0.577; in experiment [3], -3.6 (inactive); in experiment [4] it was -0.385 (inactive); in experiment [5] it was 0.0021 (inactive).
Regarding `O=c1oc(-c2ccccc2)nc2cc(Br)ccc12`, the results for the composite z-score (in experiment [1]; in the experiment with XIP peptide (Xip251-270)) were -0.208 (inactive) and -0.0114, respectively. In addition, the z-score is 1.64 in experiment [2], 4.46 (inactive) in experiment [3], 0.208 (inactive) in experiment [4] and 0.0639 (inactive) in experiment [5].
As to `C=CCOC(=O)[C@@H]1[C@H]2C(=O)O[C@H](c3ccccc3)[C@H](c3ccccc3)N2[C@H](c2ccc(OCCOC(=O)[C@@H]3C[C@@H]4C(=O)NCC(=O)N4[C@@H]3c3cccc(OCCO)c3)cc2)[C@@]12C(=O)Nc1ccc(I)cc12`, the composite z-score in experiment [1] was 0.567 (inactive); in the experiment on XIP peptide (Xip251-270), 0.765. The z-score was -1.6 in experiment [2], 0.8 (inactive) in experiment [3], 1.07 (inactive) in experiment [4] and 0.783 (inactive) in experiment [5].
In the case of `O=C1OCCC=C[C@H]2OC34C=CCN(c5ccc6ccccc6c5)C(=O)[C@H]3N(CCCCCO)C(=O)[C@@H]4C12` (stereo partly specified), the composite z-score in experiment [1] is 0.427 (inactive); with XIP peptide (Xip251-270), 0.385. For the same molecule, the z-score in experiment [2] was 0.405; in experiment [3], -5.5 (inactive); in experiment [4], -0.202 (inactive); in experiment [5], 0.891 (inactive).
As for `COCCOC(=O)N1C(=O)[C@@]2(c3cc(C#CCNC(N)=O)ccc31)[C@H](c1ccc(O)cc1)N1[C@H](c3ccccc3)[C@H](c3ccccc3)OC(=O)[C@H]1[C@@H]2C(=O)NC[C@H](O)c1ccccc1`, the composite z-score is 1.82 (inactive) in experiment [1] and 0.733 in the experiment on XIP peptide (Xip251-270). The z-score in experiment [2] is -0.0916; in experiment [3], -3.19 (inactive); in experiment [4], -0.107 (inactive); in experiment [5], -0.369 (inactive).
As for `COCC(=C=CC[C@@H](O)c1ccc(CO)o1)CCO`, the results for the composite z-score (in experiment [1]; in the experiment on XIP peptide (Xip251-270)) were 0.848 (inactive) and 0.344, respectively. Besides, the z-score in experiment [2] was -1.61; in experiment [3], -3.24 (inactive); in experiment [4], -1 (inactive); in experiment [5], -0.68 (inactive).
On to `CO[C@H]1O[C@H](CO)[C@@H](OC(=O)Nc2ccc(Oc3ccccc3)cc2)[C@H](OC(=O)Nc2ccccc2)[C@H]1OC(=O)Nc1ccccc1`, for which the composite z-score was 1.21 (inactive) in experiment [1] and 0.916 with XIP peptide (Xip251-270). Further, the z-score in experiment [2] was -2.21; in experiment [3], -1.38 (inactive); in experiment [4], -0.444 (inactive); in experiment [5], -0.307 (inactive).
In the case of `O=c1cccc(CCc2ccccc2)o1`, the values for the composite z-score (in experiment [1]; in the experiment on XIP peptide (Xip251-270)) were 0.223 (inactive) and 0.903, respectively. In addition, the z-score in experiment [2] was 2.16; in experiment [3] it was -3.17 (inactive); in experiment [4] it was 0.576 (inactive); in experiment [5] it was 0.158 (inactive).
Turning to `C=CCC(OC(C)=O)[C@@H]1[C@@H](N(Cc2cccc3ccccc23)C(=O)c2cccc3ccccc23)c2cc(OCCCO)ccc2N1C(=O)c1ccc2ccccc2n1` (stereo partly specified), the composite z-score in experiment [1] is 0.376 (inactive); with XIP peptide (Xip251-270) it was 0.343. For the same molecule, the z-score was -1.29 in experiment [2], -2.11 (inactive) in experiment [3], 0.316 (inactive) in experiment [4] and 0.545 (inactive) in experiment [5].
Regarding `O=C1O[C@H](c2ccccc2)[C@H](c2ccccc2)N2[C@H]1[C@@H](C(=O)NC[C@H](O)c1ccccc1)[C@]1(C(=O)Nc3ccc(C#CCCO)cc31)[C@H]2c1ccc(O)cc1`, the composite z-score is -0.105 (inactive) in experiment [1] and 0.278 in the experiment on XIP peptide (Xip251-270). Moreover, the z-score is -1.23 in experiment [2], -0.545 (inactive) in experiment [3], 0.289 (inactive) in experiment [4] and 0.0974 (inactive) in experiment [5].
Consider `CCCCC=C[C@@H](NC(=O)c1cccs1)c1ccccc1`, for which the results for the composite z-score (in experiment [1]; in the experiment on XIP peptide (Xip251-270)) were -0.0837 (inactive) and -0.513, respectively. The z-score in experiment [2] was -0.414; in experiment [3], -3.05 (inactive); in experiment [4] it was -0.483 (inactive); in experiment [5], -0.695 (inactive).

Source of the values: PubChem BioAssay.
